By AC50 is commonly meant the concentration giving half of the maximal activity seen.

The text below walks through data of PubChem BioAssay (EPA / NIEHS).

Each structure is given as a SMILES string. Calls of active or inactive are those of the source. How the source made its calls: active means hit-call score of the fitted dose curve at least 0.9, where 1 is the maximum; inactive means score below 0.9.

Read-out in experiment [1]: Tissue Factor, F3 (gene 2152)
As to the kind of experiment: BSK_CASM3C_TissueFactor: BioMAP Diversity Plus: CASM3C Assay for Tissue Factor Biomarker Activity (AID 2283052).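 Further: cell surface tissue factor protein level read by ELISA.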 The conditions noted are these: primary human coronary artery smooth muscle cells; actives raise or lower the signal.

Read-out in experiment [2]: Interferon-gamma inducible Protein 10 (IP10), CXCL10 (gene 3627)
As to the kind of experiment: BSK_hDFCGF_IP10: BioMAP Diversity Plus: hDFCGF Assay for Interferon-gamma inducible Protein 10 (IP10) Biomarker Activity (AID 2283053). Particulars: primary human foreskin fibroblasts; actives raise or lower the signal. In a few lines:
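Primary foreskin fibroblasts, human; 24 h compound exposure; IP-10 by ELISA; bidirectional fit vs DMSO.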

Read-out in experiment [3]: Urokinase-type plasminogen activator receptor (uPAR), PLAUR (gene 5329)
As to the kind of experiment: BSK_CASM3C_uPAR: BioMAP Diversity Plus: CASM3C Assay for Urokinase-type plasminogen activator receptor (uPAR) Biomarker Activity (AID 2283054).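 Further: cell-surface uPAR protein level quantified by ELISA.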 Particulars: primary human coronary artery smooth muscle cells; actives raise or lower the signal.

Read-out in experiment [4]: Vascular cell adhesion molecule 1 (VCAM1), VCAM1 (gene 7412)
As to the kind of experiment: BSK_CASM3C_VCAM1: BioMAP Diversity Plus: CASM3C Assay for Vascular cell adhesion molecule 1 (VCAM1) Biomarker Activity (AID 2283055).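 Further: VCAM-1 protein level quantified by ELISA on the cells.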 The conditions noted are these: primary human coronary artery smooth muscle cells; actives raise or lower the signal.

Read-out in experiment [5]: Collagen III, COL3A1 (gene 1281)
As to the kind of experiment: BSK_hDFCGF_CollagenIII: BioMAP Diversity Plus: hDFCGF Assay for Collagen III Biomarker Activity (AID 2283056). Particulars: primary human foreskin fibroblasts; actives raise or lower the signal. The essentials: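 hDFCGF primary human dermal fibroblasts; 24 h chemical exposure; collagen III by ELISA; bidirectional curve fit vs DMSO baseline (gain or loss of signal).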

Read-out in experiment [6]: Epidermal growth factor receptor (EGFR), EGFR (gene 1956)
As to the kind of experiment: BSK_hDFCGF_EGFR: BioMAP Diversity Plus: hDFCGF Assay for Epidermal growth factor receptor (EGFR) Biomarker Activity (AID 2283057). The conditions noted are these: primary human foreskin fibroblasts; actives raise or lower the signal. In a few lines: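 hDFCGF system, primary human foreskin fibroblasts; compound 24 h; EGFR measured by ELISA; DMSO = negative control/baseline; bidirectional fitting.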

Read-out in experiment [7]: Macrophage colony-stimulating factor (MCSF), CSF1 (gene 1435)
As to the kind of experiment: BSK_hDFCGF_MCSF: BioMAP Diversity Plus: hDFCGF Assay for Macrophage colony-stimulating factor (MCSF) Biomarker Activity (AID 2283060). The conditions noted are these: primary human foreskin fibroblasts; actives raise or lower the signal. In a few lines: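 ELISA read-out of M-CSF in human dermal foreskin fibroblast cultures, 24 h after chemical dosing; gain or loss of signal fitted bidirectionally relative to DMSO baseline.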

The nature of experiment [8]: BSK_hDFCGF_SRB: Viability Assessment in the BioMAP Diversity Plus: hDFCGF Assay (AID 2283061).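 Further: cells exposed to compound for 24 h before the read.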 The conditions noted are these: primary human foreskin fibroblasts. In a few lines:
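Primary human foreskin fibroblasts; 24 h post-dose; fixed 10% TCA, stained 0.1% SRB, A560 read; total protein as overt cytotoxicity measure; curves fit bidirectionally vs DMSO control.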

Read-out in experiment [9]: TIMP metallopeptidase inhibitor 1 (TIMP1), TIMP1 (gene 7076)
As to the kind of experiment: BSK_hDFCGF_TIMP1: BioMAP Diversity Plus: hDFCGF Assay for TIMP metallopeptidase inhibitor 1 (TIMP1) Biomarker Activity (AID 2283062). Particulars: primary human foreskin fibroblasts; actives raise or lower the signal. In a few lines: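 ELISA readout of TIMP-1 from human dermal foreskin fibroblast cultures 24 h post-dosing. Curves were fitted in both directions against DMSO baseline, with SRB total-protein staining in parallel cultures as a cytotoxicity check.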

Read-out in experiment [10]: Monokine induced gamma interferon (MIG), CXCL9 (gene 4283)
As to the kind of experiment: BSK_hDFCGF_MIG: BioMAP Diversity Plus: hDFCGF Assay for Monokine induced gamma interferon (MIG) Biomarker Activity (AID 2283063). Particulars: primary human foreskin fibroblasts; actives raise or lower the signal. The essentials: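 Fibroblasts (human foreskin, primary) dosed, 24 h, MIG by ELISA; fit bidirectional vs DMSO.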

Read-out in experiment [11]: Matrix Metallopeptidase 1 (MMP1), MMP1 (gene 4312)
As to the kind of experiment: BSK_hDFCGF_MMP1: BioMAP Diversity Plus: hDFCGF Assay for Matrix Metallopeptidase 1 (MMP1) Biomarker Activity (AID 2283064). The conditions noted are these: primary human foreskin fibroblasts; actives raise or lower the signal. In a few lines:
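hDFCGF primary fibroblasts (human foreskin); chemical added; 24 h; MMP1 by ELISA; bidirectional fit vs DMSO.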

Read-out in experiment [12]: Vascular cell adhesion molecule 1 (VCAM1), VCAM1 (gene 7412)
As to the kind of experiment: BSK_hDFCGF_VCAM1: BioMAP Diversity Plus: hDFCGF Assay for Vascular cell adhesion molecule 1 (VCAM1) Biomarker Activity (AID 2283065). The conditions noted are these: primary human foreskin fibroblasts; actives raise or lower the signal. In a few lines:
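ELISA read-out of VCAM-1 on human skin fibroblasts, 24 h post-dose; gain or loss of signal fitted bidirectionally against DMSO baseline.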

Read-out in experiment [13]: Plasminogen activator inhibitor-1 (PAI1), SERPINE1 (gene 5054)
As to the kind of experiment: BSK_hDFCGF_PAI1: BioMAP Diversity Plus: hDFCGF Assay for Plasminogen activator inhibitor-1 (PAI1) Biomarker Activity (AID 2283066). The conditions noted are these: primary human foreskin fibroblasts; actives raise or lower the signal. In a few lines: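 Primary dermal fibroblasts (human foreskin), hDFCGF system; compound 24 h; PAI-1 by ELISA; bidirectional fit vs DMSO control.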

Read-out in experiment [14]: Intercellular Adhesion Molecule 1 (ICAM1), ICAM1 (gene 3383)
As to the kind of experiment: BSK_KF3CT_ICAM1: BioMAP Diversity Plus: KF3CT Assay for Intercellular Adhesion Molecule 1 (ICAM1) Biomarker Activity (AID 2283067). The conditions noted are these: primary human keratinocytes with fibroblasts; actives raise or lower the signal. The essentials: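 ELISA readout of ICAM-1; KF3CT human skin co-culture (keratinocytes + foreskin fibroblasts), 24 h post-dose; gain/loss fit vs DMSO baseline.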

Read-out in experiment [15]: Interferon-gamma inducible Protein 10 (IP10), CXCL10 (gene 3627)
As to the kind of experiment: BSK_KF3CT_IP10: BioMAP Diversity Plus: KF3CT Assay for Interferon-gamma inducible Protein 10 (IP10) Biomarker Activity (AID 2283068). The conditions noted are these: primary human keratinocytes with fibroblasts; actives raise or lower the signal. The essentials:
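Human keratinocyte plus foreskin fibroblast primary co-culture exposed to test chemical for 24 h; IP-10 measured by ELISA. Concentration-response fitted bidirectionally against DMSO control as baseline.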

Experiment [16] in a line: BSK_KF3CT_SRB: Viability Assessment in the BioMAP Diversity Plus: KF3CT Assay (AID 2283069).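 Further: total protein by sulforhodamine B staining as a cytotoxicity measure; read 24 h after compound addition.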 Particulars: primary human keratinocytes with fibroblasts. The essentials:
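Keratinocytes co-cultured with foreskin fibroblasts (human primary); chemical added, 24 h; fix 10% TCA, stain 0.1% SRB, A560. Bidirectional fit vs DMSO.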

Read-out in experiment [17]: Interleukin-1 alpha (IL1a), IL1A (gene 3552)
As to the kind of experiment: BSK_KF3CT_IL1a: BioMAP Diversity Plus: KF3CT Assay for Interleukin-1 alpha (IL1a) Biomarker Activity (AID 2283070). The conditions noted are these: primary human keratinocytes with fibroblasts; actives raise or lower the signal. In a few lines: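 Chemicals were dosed onto co-cultured human keratinocytes and foreskin fibroblasts, IL-1a was quantified by ELISA at 24 h, and activity was fitted in both directions relative to DMSO controls.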

Read-out in experiment [18]: TIMP metallopeptidase inhibitor 2 (TIMP2), TIMP2 (gene 7077)
As to the kind of experiment: BSK_KF3CT_TIMP2: BioMAP Diversity Plus: KF3CT Assay for TIMP metallopeptidase inhibitor 2 (TIMP2) Biomarker Activity (AID 2283071). Particulars: primary human keratinocytes with fibroblasts; actives raise or lower the signal. In a few lines:
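Cells: human keratinocytes co-cultured with foreskin fibroblasts. Treat with chemical, 24 h. Measure TIMP-2 by ELISA; fit curves bidirectionally vs DMSO baseline.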

The nature of experiment [19]: BSK_hDFCGF_Proliferation: Cell Proliferation Assessment in the BioMAP Diversity Plus: hDFCGF Assay (AID 2283059).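 Further: curves fitted for both rise and fall of signal versus DMSO baseline.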 Particulars: primary human foreskin fibroblasts. In a few lines: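 Total protein read at 560 nm after 0.1% SRB staining of TCA-fixed human skin fibroblasts, […]. Activity is fitted in both directions relative to DMSO as baseline.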

Turning to `CC(C)(C)C(=O)C(Oc1ccc(Cl)cc1)n1cncn1` (stereo not drawn), the result in experiment [1], in experiment [2], in experiment [3], in [4], in experiment [5] and in experiment [6] was inactive. Also, the outcome in [7], in [8], in experiment [9], in [10], in experiment [11] and in experiment [12] was inactive. The result in experiment [13], in [14], in experiment [15], in experiment [16], in experiment [17] and in experiment [18] was inactive.
`CCOc1nc(C(Cl)(Cl)Cl)ns1`: the result in [1], in [2], in experiment [3], in experiment [4], in experiment [5] and in experiment [6] was inactive. In addition, the result in [19], in experiment [7], in experiment [8], in experiment [9], in experiment [10] and in experiment [11] was inactive. For the same compound, the outcome in [12], in experiment [13], in experiment [14], in experiment [15], in [16] and in [17] was inactive. In [18], the result was inactive.
Take `COC(=O)NS(=O)(=O)c1ccc(N)cc1`: the outcome in [1], in experiment [2], in [3], in [4], in experiment [5] and in experiment [6] was inactive. Besides, the outcome in experiment [19], in [7], in [8], in experiment [9], in experiment [10] and in experiment [11] was inactive. Besides, the result in experiment [12], in experiment [13], in experiment [14], in experiment [15], in experiment [16] and in [17] was inactive. Besides, the outcome in [18] was inactive.
Turning to `COP(=S)(OC)SCn1nnc2ccccc2c1=O`, the result in experiment [1], in experiment [2], in experiment [3], in [4], in experiment [5] and in [6] was inactive. Moreover, the outcome in experiment [7], in [8], in [9], in experiment [10], in experiment [11] and in experiment [12] was inactive. Also, the result in experiment [13], in [14], in [15], in [16], in [17] and in experiment [18] was inactive. Further, the AC50 in [19] is 26.2 µM (active).
Regarding `COC(=O)c1c(C(F)F)nc(C(F)(F)F)c(C2=NCCS2)c1CC(C)C`, the outcome in experiment [1], in [3], in experiment [4], in experiment [5], in experiment [6] and in [19] was inactive. The outcome in experiment [7], in experiment [8], in [9], in experiment [10], in [11] and in experiment [12] was inactive. Besides, the result in experiment [13], in [14], in experiment [16], in experiment [17] and in [18] was inactive. The AC50 was 6.09 µM (active) in [2] and 21.8 µM (active) in experiment [15].
In the case of `N#CN=C1SCCN1Cc1ccc(Cl)nc1`, the outcome in [1], in experiment [2], in [3], in experiment [4], in [5] and in experiment [6] was inactive. Besides, the outcome in experiment [19], in [7], in experiment [8], in [9], in experiment [10] and in experiment [11] was inactive. In addition, the result in experiment [12], in [13], in experiment [14], in experiment [15], in experiment [16] and in experiment [17] was inactive. Further, the result in experiment [18] was inactive.
